In PubChem BioAssay:
Values joined by “and” are separate entries in the source; they are usually repeats but may differ in a detail not shown here. Equal entries are not always repeated. Active and inactive are the calls of the source.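 Rule for the calls, unless noted: active = normalized viability below 100% at a tested concentration; inactive = the rest.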

Experiments:
[1] = stimulators of nuclear beta-catenin in C2C12, primary screen, imaging, WNT3A-conditioned medium, mouse C2C12, NPC library (AID 1117326; in the data active = nuclear beta-catenin stimulation mostly above about 4.2%, no sharp cut-off; inactive = mostly below about 10%); conditions: stronger effect = higher value
[2] = stimulators of insulin release from INS-1E, primary screen, cell-based, 5 mM glucose, NPC library (AID 1117329;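 active = compound raises insulin release from rat beta cells at 5 mM glucose, no numeric limit stated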); conditions: rat INS-1E insulin secretion, at 10 µM, stronger effect = higher value
[3] = growth inhibition of GSK3B-pretreated HCT116 cells – cell-based, CellTiter-Glo, 0.2 to 20 µM (AID 1117336;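 active = compounds lowering colon cancer cell viability after pretreatment blocking the GSK3B kinase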); conditions: HCT116 viability after GSK3B inhibitor, at 20 µM, stronger effect = higher value
[4] = inhibition of endothelial tube formation, primary screen, imaging, VEGF stimulated, CD31 staining, tube area, NPC library (AID 1117340;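 active = compound that reduces growth-factor-driven endothelial tube area in a mixed cell culture, no cutoff stated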); conditions: VEGF-stimulated ADSC/ECFC co-culture, at 10 µM, stronger effect = higher value
[5] = glucagon-like peptide 1 release enhancers, primary assay, NCI-H716 cell line, NPC library (AID 1117341;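 active = compound raises GLP1 secretion from the human gut endocrine cells, with no numeric limit stated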); conditions: NCI-H716 cells, at 10 µM, stronger effect = higher value
[6] = HCT116 colon cancer cell growth inhibition, primary screen, CellTiter-Glo luminescence, NPC library (AID 1117342;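 active = compounds that lower survival of HCT116 colon cancer cells in the luminescence readout, no numeric limit stated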); conditions: at 20 µM (top of the series)
[7] = CellTiter-Glo luminescent readout of SW480 viability loss, NPC library primary (AID 1117343;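 active = compounds that lower viability of the colon cancer cells in the luminescence readout, with no numeric limit stated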); conditions: CellTiter-Glo luminescence; at 20 µM (top of the series)
[8] = decreased DLD-1 cellular survival, CellTiter-Glo luminescent readout, NPC compound collection, primary HTS (AID 1117346;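 active = compounds that lower survival of DLD-1 colon cancer cells in the luminescence readout, no cutoff given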); conditions: DLD-1 viability, CellTiter-Glo luminescence; at 20 µM (top of the series)
[9] = molecular target: 6-phosphogluconate dehydrogenase, decarboxylating (Homo sapiens) (UniProt P52209); test: 6PGD enzyme inhibitors, primary screen, biochemical, human, recombinant enzyme, NADPH absorbance (AID 1159550;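 active = at least 20% inhibition of 6-phosphogluconate dehydrogenase activity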); conditions: recombinant 6PGD, NADPH absorbance 341 nm; at 10 µM; stronger effect = higher value
Sequence of 6-phosphogluconate dehydrogenase, decarboxylating (Homo sapiens) (P52209 whole entry, looked up): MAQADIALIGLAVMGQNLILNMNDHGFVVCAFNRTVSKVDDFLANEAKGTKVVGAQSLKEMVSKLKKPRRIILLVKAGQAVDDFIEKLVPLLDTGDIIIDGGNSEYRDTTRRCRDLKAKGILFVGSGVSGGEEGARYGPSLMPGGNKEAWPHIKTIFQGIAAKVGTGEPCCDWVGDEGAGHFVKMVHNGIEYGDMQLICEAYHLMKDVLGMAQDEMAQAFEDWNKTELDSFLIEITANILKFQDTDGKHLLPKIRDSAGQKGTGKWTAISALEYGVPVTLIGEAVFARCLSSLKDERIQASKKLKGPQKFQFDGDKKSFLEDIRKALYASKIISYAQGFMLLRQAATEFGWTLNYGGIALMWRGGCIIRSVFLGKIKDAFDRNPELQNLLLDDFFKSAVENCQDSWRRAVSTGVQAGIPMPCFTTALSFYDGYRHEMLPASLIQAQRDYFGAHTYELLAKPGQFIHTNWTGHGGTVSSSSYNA

[10] = modulation of C. elegans fzo-1 (AID 1259413; call rule not given here;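 note: fzo-1 mutant C. elegans worms in liquid wells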); conditions: C. elegans fzo-1 modulator screen, mean read-out; stronger effect = higher value
[11] = differential killing of epithelial or mesenchymal cells, primary screen, imaging, PC-3E GFP, TEM4-18 mCherry, co-culture (AID 1345086;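 active = compounds killing one labelled cell type while sparing the other, by normalised counts and ratio limits, not self-fluorescent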;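 for all read-outs here: cells exposed to compound for 72 h before imaging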;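 for red/green cell ratio (normalised): normalised mesenchymal count divided by normalised epithelial count so high means epithelial killing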); conditions: imaging cell counts, at 1 µM; for red/green cell ratio (normalised): actives lie on both sides, counts scaled to control wells, 1 = unselective
[12] = survival rescue of mitochondrial mutant cells in low glucose, primary screen, MELAS cybrids, Rieske KO mouse fibroblasts, CellTiter-Glo (AID 1508586;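 active = mean z-score across replicates of 1.96 or higher in either the MELAS or the Rieske mutant cell line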;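 note: z relative to plate mean and SD of compound and empty wells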)
[13] = ovarian cancer cell viability with rucaparib, profiling panel, oncology-focused library, rucaparib conditional (AID 1508598); conditions: patient-derived ovarian cancer cells, CellTiter-Glo viability, 144 h, stronger effect = lower value
[14] = molecular target: NAD(+) hydrolase SARM1 (Homo sapiens) (UniProt Q6SZW1); test: SARM1 TIR NADase inhibitors, cell lysate, NAD-Glo luminescence (AID 1508614;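 active = compound whose remaining NAD level is above about 45 nM, limit read from the data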;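 note: higher remaining NAD means stronger inhibition of SARM1 NADase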); conditions: SAM-TIR HEK293T lysate NADase, at 1 µM, stronger effect = higher value
Sequence of NAD(+) hydrolase SARM1 (Homo sapiens) (Q6SZW1 whole entry, looked up, the tested form may be a part): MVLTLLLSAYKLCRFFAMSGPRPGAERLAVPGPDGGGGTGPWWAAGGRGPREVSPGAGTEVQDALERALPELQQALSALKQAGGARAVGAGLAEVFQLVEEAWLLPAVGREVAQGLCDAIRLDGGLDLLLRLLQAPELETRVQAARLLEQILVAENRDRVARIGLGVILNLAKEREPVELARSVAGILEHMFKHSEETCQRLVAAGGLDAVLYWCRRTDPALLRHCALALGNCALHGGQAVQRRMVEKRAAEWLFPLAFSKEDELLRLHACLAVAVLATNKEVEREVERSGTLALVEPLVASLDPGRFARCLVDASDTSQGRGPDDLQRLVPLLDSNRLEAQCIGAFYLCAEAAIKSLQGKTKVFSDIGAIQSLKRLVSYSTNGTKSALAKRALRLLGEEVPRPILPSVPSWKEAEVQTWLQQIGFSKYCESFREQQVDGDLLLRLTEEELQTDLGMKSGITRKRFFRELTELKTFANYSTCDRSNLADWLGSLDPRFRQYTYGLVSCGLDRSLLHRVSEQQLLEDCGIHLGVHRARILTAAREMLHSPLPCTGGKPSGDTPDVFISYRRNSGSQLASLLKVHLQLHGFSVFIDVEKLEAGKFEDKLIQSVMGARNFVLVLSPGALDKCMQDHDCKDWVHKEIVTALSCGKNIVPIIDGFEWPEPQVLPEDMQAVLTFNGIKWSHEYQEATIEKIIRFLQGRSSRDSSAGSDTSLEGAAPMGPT

[15] = molecular target: Mitogen-activated protein kinase 7 (Homo sapiens) (UniProt Q13164); test: ERK5 transactivation activators in reporter cells, primary screen, cell-based, HTS (AID 1508626;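 active = luciferase signal above three times the same-plate solvent-only control wells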;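 note: luciferase driven by Gal4-ERK5 fusion binding five Gal4 sites before minimal TATA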); conditions: HeLa Gal4-ERK5 transactivation, 18 h, at 5 µM, stronger effect = higher value
Sequence of Mitogen-activated protein kinase 7 (Homo sapiens) (Q13164 whole entry, looked up, the tested form may be a part): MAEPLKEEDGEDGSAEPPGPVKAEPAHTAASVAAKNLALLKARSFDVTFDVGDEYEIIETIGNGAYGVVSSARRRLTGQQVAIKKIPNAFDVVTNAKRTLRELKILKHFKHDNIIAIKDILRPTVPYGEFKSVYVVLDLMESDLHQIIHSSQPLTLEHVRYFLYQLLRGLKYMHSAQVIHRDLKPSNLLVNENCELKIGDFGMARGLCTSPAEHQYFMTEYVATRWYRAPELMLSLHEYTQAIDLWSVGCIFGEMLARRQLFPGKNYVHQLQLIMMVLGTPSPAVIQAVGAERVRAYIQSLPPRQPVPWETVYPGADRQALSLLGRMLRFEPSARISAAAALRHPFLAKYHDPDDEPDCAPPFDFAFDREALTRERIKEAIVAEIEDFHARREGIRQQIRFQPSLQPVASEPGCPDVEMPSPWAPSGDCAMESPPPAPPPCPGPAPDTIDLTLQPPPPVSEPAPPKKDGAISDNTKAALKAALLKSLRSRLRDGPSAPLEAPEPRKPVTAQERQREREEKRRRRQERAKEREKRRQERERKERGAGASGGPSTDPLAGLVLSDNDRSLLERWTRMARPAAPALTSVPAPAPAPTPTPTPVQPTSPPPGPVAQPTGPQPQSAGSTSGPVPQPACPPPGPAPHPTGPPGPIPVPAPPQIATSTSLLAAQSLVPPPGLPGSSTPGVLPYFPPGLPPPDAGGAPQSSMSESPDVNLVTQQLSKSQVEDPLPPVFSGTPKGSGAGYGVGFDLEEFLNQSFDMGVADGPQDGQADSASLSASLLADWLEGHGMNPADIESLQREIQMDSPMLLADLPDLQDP

F380Y = test: modulators of BK channel variants, profiling panel, selectivity assay, cell-based, U2OS BacMam, thallium flux, beta subunits (AID 1259406;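 active = thallium flux through the channel raised or lowered by more than 3 SD from vehicle-only wells, actives on both sides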;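 note: initial slope of Thallos dye fluorescence rise after thallium is added; log ratio against the mean of 0.3% DMSO vehicle wells on the same plate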); conditions: at 30 µM
F380Y/beta1 = test: as above; conditions: at 30 µM
F380Y/beta2Delta = test: as above; conditions: at 30 µM
[16] = measured here: epithelial PC-3E GFP cell survival
[17] = measured here: mesenchymal TEM4-18 mCherry cell survival
[18] = MELAS cybrid survival, CellTiter-Glo 48 h, stronger effect = higher value
[19] = Rieske KO mouse fibroblast survival, CellTiter-Glo 72 h

O=C1CCC(N2C(=O)c3ccccc3C2=O)C(=O)N1 (stereo not drawn)
1.44: normalised cell number [11, 17]
1.23: normalised cell number [11, 16]
-0.261 and 0.0412 and -1.15: z-score [12, 19]
2.1%: nuclear beta-catenin stimulation ([1]; stimulation, at 2 µM)
inactive: nuclear beta-catenin stimulation ([1]; at 10 µM) 2.4% | insulin secretion stimulation [2] 0.6% | viability decrease [3] -12.6% | tube area decrease [4] 5.6% | GLP1 secretion stimulation [5] -3.8% | inhibition of viability [6] 6.9% | viability decrease (inhibition) [7] 11.1% | inhibition [9] -1.45% | mean signal [10] 238 | red/green cell ratio (normalised) [11] 1.17 | z-score [12, 18] -0.413 and 0.577 and -0.221 | viability ([13]; at 0.000305 µM, OCI-C5x cells, with rucaparib 10 µM, 100% = cells with rucaparib alone) 117% | viability ([13]; at 0.000305 µM, OCI-P5x cells, without rucaparib) 103% | viability ([13]; at 0.00122 µM, OCI-C5x cells, with rucaparib 10 µM, 100% = cells with rucaparib alone) 108% | viability ([13]; at 0.00122 µM, OCI-C5x cells, without rucaparib) 102% | viability ([13]; at 0.00122 µM, OCI-P5x cells, with rucaparib 20 µM, 100% = cells with rucaparib alone) 100% | viability ([13]; at 0.00122 µM, OCI-P5x cells, without rucaparib) 109% | viability ([13]; at 0.00488 µM, OCI-C5x cells, with rucaparib 10 µM, 100% = cells with rucaparib alone) 110% | viability ([13]; at 0.00488 µM, OCI-P5x cells, with rucaparib 20 µM, 100% = cells with rucaparib alone) 112% | viability ([13]; at 0.00488 µM, OCI-P5x cells, without rucaparib) 106% | viability ([13]; at 0.0195 µM, OCI-C5x cells, with rucaparib 10 µM, 100% = cells with rucaparib alone) 111% | viability ([13]; at 0.0195 µM, OCI-C5x cells, without rucaparib) 109% | viability ([13]; at 0.0195 µM, OCI-P5x cells, with rucaparib 20 µM, 100% = cells with rucaparib alone) 112% | viability ([13]; at 0.0195 µM, OCI-P5x cells, without rucaparib) 111% | viability ([13]; at 0.0781 µM, OCI-C5x cells, with rucaparib 10 µM, 100% = cells with rucaparib alone) 113% | viability ([13]; at 0.0781 µM, OCI-C5x cells, without rucaparib) 104% | viability ([13]; at 0.0781 µM, OCI-P5x cells, with rucaparib 20 µM, 100% = cells with rucaparib alone) 107% | viability ([13]; at 0.0781 µM, OCI-P5x cells, without rucaparib) 115% | viability ([13]; at 0.313 µM, OCI-C5x cells, with rucaparib 10 µM, 100% = cells with rucaparib alone) 114% | viability ([13]; at 0.313 µM, OCI-C5x cells, without rucaparib) 109% | viability ([13]; at 0.313 µM, OCI-P5x cells, with rucaparib 20 µM, 100% = cells with rucaparib alone) 112% | viability ([13]; at 0.313 µM, OCI-P5x cells, without rucaparib) 119% | viability ([13]; at 1.25 µM, OCI-C5x cells, with rucaparib 10 µM, 100% = cells with rucaparib alone) 114% | viability ([13]; at 1.25 µM, OCI-C5x cells, without rucaparib) 103% | viability ([13]; at 1.25 µM, OCI-P5x cells, with rucaparib 20 µM, 100% = cells with rucaparib alone) 116% | viability ([13]; at 1.25 µM, OCI-P5x cells, without rucaparib) 117% | viability ([13]; at 5 µM, OCI-C5x cells, with rucaparib 10 µM, 100% = cells with rucaparib alone) 116% | viability ([13]; at 5 µM, OCI-C5x cells, without rucaparib) 108% | viability ([13]; at 5 µM, OCI-P5x cells, with rucaparib 20 µM, 100% = cells with rucaparib alone) 114% | viability ([13]; at 5 µM, OCI-P5x cells, without rucaparib) 115% | remaining NAD [14] 10 nM | luciferase signal [15] 36 AU | log fold change Tl+ flux (F380Y) -0.00432 | log fold change Tl+ flux (F380Y/beta1) -0.0788 | log fold change Tl+ flux (F380Y/beta2Delta) -0.0091
active: viability decrease (inhibition) [8] 53.7% | viability ([13]; at 0.000305 µM, OCI-C5x cells, without rucaparib) 95% | viability ([13]; at 0.000305 µM, OCI-P5x cells, with rucaparib 20 µM, 100% = cells with rucaparib alone) 99.4% | viability ([13]; at 0.00488 µM, OCI-C5x cells, without rucaparib) 99.5%

NS(=O)(=O)c1ccc(NC(=O)CCC(=O)O)cc1
inactive: nuclear beta-catenin stimulation ([1]; at 10 µM) -0.1% | insulin secretion stimulation [2] -2.4% | viability decrease [3] -9.65% | tube area decrease [4] -1.3% | GLP1 secretion stimulation [5] 0.1% | inhibition of viability [6] -10.5% | viability decrease (inhibition) [7] -26.6% | viability decrease (inhibition) [8] -13.6%
-0.3%: nuclear beta-catenin stimulation ([1]; stimulation, at 2 µM)

CN1C(C(=O)Nc2ccccn2)=C(O)c2ccccc2S1(=O)=O
1.24: normalised cell number [11, 17]
0.96: normalised cell number [11, 16]
0.5%: nuclear beta-catenin stimulation ([1]; stimulation, at 2 µM)
inactive: nuclear beta-catenin stimulation ([1]; at 10 µM) 6.3% | insulin secretion stimulation [2] -2.9% | viability decrease [3] -12.7% | tube area decrease [4] 3.1% | GLP1 secretion stimulation [5] 1.4% | inhibition of viability [6] -10.9% | viability decrease (inhibition) [7] 15.6% | viability decrease (inhibition) [8] 12.8% | inhibition [9] 7.63% | mean signal [10] 261 | red/green cell ratio (normalised) [11] 1.3 | z-score [12, 18] -0.176 and -0.255 and -0.0452 | remaining NAD [14] 10 nM | luciferase signal [15] 56 AU | log fold change Tl+ flux (F380Y) 0.0868 | log fold change Tl+ flux (F380Y/beta1) 0.0287 | log fold change Tl+ flux (F380Y/beta2Delta) 0.0109
0.725 and -0.177 and -0.896: z-score [12, 19]
